Source: PubChem BioAssay (Buhrlage Lab, Dana-Farber Cancer Institute and Novartis Institutes for BioMedical Research (Cambridge, Mass))
OTUD3 block: inhibitors of human OTUD3 deubiquitinase; purified OTUD3, Ub-rhodamine fluorescence, 2 h; OTU domain-containing protein 3 (Homo sapiens), Q5T2D3; inhibition, % at 25 µM; AID 1645858, 2021; actives 0.7% (n = 47,000)
USP7 block: inhibitors of human USP7 deubiquitinase. Ubiquitin carboxyl-terminal hydrolase 7 (Homo sapiens), Q93009. purified USP7, Ub-rhodamine cleavage fluorescence. inhibition, % at 20 µM. actives 0.3% (n = 47,000)
UCHL1 inh: inhibitors of human UCHL1 deubiquitinase. actives 0.2% (n = 47,000). purified UCHL1, Ub-rhodamine cleavage fluorescence. Ubiquitin carboxyl-terminal hydrolase isozyme L1 (Homo sapiens), P09936. inhibition, % at 20 µM. AID 1645859, 2021
USP10 block: inhibitors of human USP10 deubiquitinase; inhibition, % at 20 µM; purified USP10, Ub-rhodamine fluorescence, 60 min; actives 1.1% (n = 47,000); Ubiquitin carboxyl-terminal hydrolase 10 (Homo sapiens), Q14694
Target sequence (Q14694 whole entry, looked up): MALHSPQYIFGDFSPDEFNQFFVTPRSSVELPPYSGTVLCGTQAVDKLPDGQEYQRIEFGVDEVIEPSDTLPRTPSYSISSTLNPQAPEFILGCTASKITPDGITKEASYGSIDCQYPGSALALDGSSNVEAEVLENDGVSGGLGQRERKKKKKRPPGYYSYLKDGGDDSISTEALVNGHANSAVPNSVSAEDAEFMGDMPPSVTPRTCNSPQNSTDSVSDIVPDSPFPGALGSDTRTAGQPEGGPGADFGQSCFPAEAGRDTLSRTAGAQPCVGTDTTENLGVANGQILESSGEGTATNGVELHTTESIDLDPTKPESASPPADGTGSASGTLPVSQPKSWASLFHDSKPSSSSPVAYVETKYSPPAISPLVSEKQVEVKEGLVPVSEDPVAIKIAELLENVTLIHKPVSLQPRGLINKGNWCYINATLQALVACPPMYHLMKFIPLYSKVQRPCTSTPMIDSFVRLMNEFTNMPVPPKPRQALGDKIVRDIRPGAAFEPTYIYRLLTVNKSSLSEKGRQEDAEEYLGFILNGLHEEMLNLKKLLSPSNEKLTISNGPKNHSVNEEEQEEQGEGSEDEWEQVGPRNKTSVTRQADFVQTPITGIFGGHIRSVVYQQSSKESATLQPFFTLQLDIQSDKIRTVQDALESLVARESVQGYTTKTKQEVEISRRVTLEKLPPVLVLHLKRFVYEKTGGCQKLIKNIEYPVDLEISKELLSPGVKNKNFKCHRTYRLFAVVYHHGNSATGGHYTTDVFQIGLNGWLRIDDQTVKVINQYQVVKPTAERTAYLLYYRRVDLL
USP8 inh: inhibitors of human USP8 deubiquitinase; purified USP8, Ub-rhodamine cleavage fluorescence, 30 min; AID 1645853, 2021; actives 4.2% (n = 47,000); inhibition, % at 20 µM
USP17 inh: inhibitors of human USP17 deubiquitinase. inhibition, % at 50 µM. Ubiquitin carboxyl-terminal hydrolase 17-like protein 5 (Homo sapiens), A8MUK1. AID 1645855, 2021. actives 6.5% (n = 47,000). purified USP17, Ub-rhodamine cleavage fluorescence, 3 h
Large screens that a line does not name were inactive. Only some compounds are listed: those with a hit (about 9.2% of all), similar ones and a draw of the others. Cut-off read from the data, not from the text of the source: active = inhibition above about 30%; inactive = the rest.

CC(=O)c1cccc(NC(=O)Nc2ccc(CCc3nc4ccccc4n3C)cc2)c1	USP17 inh 32.7
Cc1cccc(NC(=O)Cn2c(C)nc3c(c2=O)CCN(Cc2ccccc2)C3)c1C	USP17 inh 30
Cc1ccc(C(=O)Nc2cc3c4c(c2)CC(=O)N4CCC3)cc1C	USP8 inh 30
CC(=O)c1nn(-c2ccc(F)cc2)nc1Nc1cccc2ncccc12	none
Cc1cc(C)c(NC(=O)c2cccc(N3C(=O)C(C)(C)CS3(=O)=O)c2)c(C)c1	none
O=C1N[C@H](Cc2c[nH]c3ccccc23)C(=O)N[C@H]1Cc1c[nH]c2ccccc12	none
Cc1c(C(=O)NCC2CCCCC2)nnn1-c1cccc2c1CCN(C1CCOCC1)C2	USP8 inh 35.6
CC(=O)N1c2ccccc2O[C@@H]2C[C@@H](NC(=O)c3ccccc3)[C@@H](O)[C@@H]21	none
O=C1c2cccc(OCc3ccc(Cl)cc3)c2CCN1Cc1cccnc1	none
O=C1NCC2(C/C=C/CCOc3ccccc31)CCN(C(=O)c1ccnc(N3CCCC3)c1)CC2	OTUD3 block 42, USP17 inh 95
Cc1cc(N2CCCCC2)nc2ccc(NC(=O)c3ccco3)cc12	USP8 inh 58.1
N=C1/C(=C/c2cn(Cc3ccc(F)cc3)c3ccccc23)C(=O)N=C2SC(Cc3ccccc3)=NN12	USP10 block 34, USP8 inh 74 (no result: USP17 inh)
CCN1C(=O)Cc2cc(NS(=O)(=O)c3cc(C)ccc3C)ccc21	USP8 inh 40
COc1ccc(-n2ccc(=O)c(-c3nc(-c4ccccc4C)no3)n2)cc1	USP8 inh 34.3
COc1cc(OC)cc(C(=O)Nc2cnc(-c3ccccc3)nc2)c1	USP17 inh 52
O=C(CSc1ccccc1)Nc1cccc2nsnc12	USP8 inh 53.1, USP17 inh 31.7
CC(C)n1c(C2CCN(C(=O)Nc3ccccc3)C2)nc2ccncc21 (configuration not stated)	none
CN(C)Cc1ccc(CN2CCc3c(nc(-c4ccncc4)[nH]c3=O)C2)cc1	none
Cc1ccc(N2CC(C(=O)NCCc3ccc(Cl)cc3)CC2=O)cc1 (configuration not stated)	USP17 inh 40.5
O=C(NCCc1nc(C2CCCCC2)n[nH]1)c1cccc(Cl)c1	none
COc1cc(OCC(=O)NC(C)C)cc2c1C(=O)O[C@@H](C)CCCC(=O)CCCCC2	none
O=C1CC(c2ccccc2)Cc2nc(Nc3cc(Cl)cc(Cl)c3)ncc21 (configuration not stated)	USP17 inh 32.9 (no result: USP7 block)
COc1cccc(C(=O)Nc2nc(-c3ccco3)c(-c3ccco3)s2)c1	USP7 block 49.6, UCHL1 inh 51.6, USP8 inh 62.4, USP17 inh 43.6
COc1cccc(C(=O)N2CCCn3nnc(CN4CCCCC4)c3C2)c1	none
CC(=O)c1ccc(NC(=O)CCc2c(C)c3c(C)nn(-c4ccccc4)c3n(C)c2=O)cc1	USP17 inh 38
COc1ccc(CCNC(=O)c2ccc(Cn3c(=O)c4ccccc4n(Cc4cc(=O)n5ccccc5n4)c3=O)cc2)cc1OC	USP17 inh 66.1
COc1ccc2c(C(O)CN3CCN(c4ccc(F)cc4)CC3)c[nH]c2c1 (configuration not stated)	none
CC(C)(C)OC(=O)N[C@@H](Cc1ccccc1)C(=O)NCC1CCC(C(=O)NCCc2c[nH]c3ccccc23)CC1 (some centres not stated)	USP17 inh 44
Nc1cc2nc3ccccc3oc-2cc1=O	USP17 inh 45.2
Cc1cccc(-n2ccc(=O)c(-c3nc(-c4ccc(Cl)c(F)c4)no3)n2)c1	none
O=C(Cc1ccccc1F)N1CCC[C@@H](Cn2nnc(-c3ccccn3)n2)C1	none
O=C(Cn1cc(-c2ccccc2)c2ncn(C3CC3)c(=O)c21)Nc1ccc2c(c1)OCO2	none
COc1ccc2c(CCNC(=O)CSc3nnnn3-c3ccccc3OC)c[nH]c2c1	none
COc1cc(C)c(NC(=O)c2cc(-c3ccccc3)c(N3CCOCC3)s2)cc1OC	USP17 inh 59
CC(C)n1nnc2cc(S(=O)(=O)N3CCCC(C(=O)NCCc4ccco4)C3)ccc21 (configuration not stated)	USP17 inh 42
NC(=O)c1cc(-c2csc(NNc3ccccc3)n2)ccc1O	USP17 inh 47.0
CC1CCCCC1Nc1ncnc2c1CN(C1CCNC1)C(=O)CN2C (configuration not stated)	none
Cc1csc2ncc(C(=O)N3CCN(c4ccccc4F)CC3)c(=O)n12	OTUD3 block 38
COc1ccc(OC)c(CCNC(=O)CCC2=NS(=O)(=O)c3ccccc3N2)c1	none
CSc1ccccc1C(=O)Nc1sc2c(c1C(N)=O)CCCCC2	USP17 inh 37.6
Cc1cc(Nc2ccc(C)c(Cl)c2)n2nc(-c3cccnc3)nc2n1	none
Cc1[nH]c(C)c(S(=O)(=O)NCC(C)C)c1-c1nc(C2CC2)no1	none
COc1cc(OC)cc(-n2c(=O)c3ccccc3n(CC(=O)NCCC3=CCCCC3)c2=O)c1	none
CCOC(=O)C1CCN(C(=O)CCC(=O)Nc2ccc3nc(N4CCN(CC)CC4)cc(C)c3c2)CC1	none
O=C(NCc1ccco1)N1CCCn2nc(-c3cccnc3)cc2C1	USP17 inh 31
O=C(CSc1ncccc1C(=O)Nc1ccnn1Cc1ccncc1)Nc1ccc2c(c1)OCO2	none
O=C1COc2ccccc2C(=O)N1Cc1ccccc1Cl	none
Cc1nc2cc(C(=O)NCCC3=CCCCC3)ccc2n1-c1cccc(F)c1	none
COc1ccccc1/C=C/C(=O)NC(Cc1ccccc1)c1nc2ccccc2[nH]1 (configuration not stated)	USP8 inh 92, USP17 inh 45
COc1ccc(Cn2nnc(C(=O)N3CCSCC3)c2-n2cccc2)cc1	USP17 inh 33.4
Cc1ccc2c(c1)C(NC(=O)c1nn(C)cc1Cl)CC1(CCOCC1)O2 (configuration not stated)	none
COc1ccc(C(C(=O)NC2CCCCC2)N(C(=O)CCCC(=O)Nc2ccccn2)c2ccccc2C)cc1 (configuration not stated)	USP17 inh 56
